Compound activity (PubChem BioAssay)
This is a sample that favours compounds with a hit; in the whole collection about 5.4% have one here.
DAX1 inh – inhibitors of human orphan nuclear receptor DAX1 (NR0B1); 0.99% of 340,000 active; P51843; HEK293 Gal4-DAX1 luciferase reporter, luminescence; inhibition, % at 6.75 µM; AID 504766;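 active means inhibition above the mean over all tested compounds plus 3 SD, cut at about 4.2% in these data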;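 further: inhibition shows as a rise in luminescence from relieved DAX1 repression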
HSF1 inh – HSF1 inhibition; activity change, negative = inhibition, % at 7.5 µM (by protocol); 0.77% of 300,000 active; NIH3T3-HGL HSE-luciferase, MG132-induced, luminescence 8 h; hits give low values;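 active means more than half of replicate wells show activity change below -50%, luminescence cut by over half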;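 further: luciferase reports HSF-1 transcriptional activity via heat shock element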
HSF-1 act – increases HSF-1 driven luciferase reporter signal; NIH3T3-HGL HSF-1 luciferase reporter, MG132, 8 h; 100% = twice DMSO control signal; activation, % at 9 µM; 1.7% of 300,000 active; AID 504408;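 active means mean replicate activation of at least 50% with a set share of replicates each reaching 50%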
GAA850 FXN act – activators of GAA850 frataxin (FXN) promoter; HEK293 lucGAA850 FXN promoter luciferase reporter, 24 h; percent of 10 µM SAHA response; activation, % at 6 µM; 0.56% of 360,000 active; AID 540364;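 active means activation above the average of all compounds screened plus 3 SD, cutoff fixed separately per campaign, cut at about 7.5% in these data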
AHR act – activators of human aryl hydrocarbon receptor | AHR-responsive luciferase reporter cells, luminescence | 2.5% of 320,000 active | activation, % at 5 µM; in the data active means activation above about 47%
Target sequence (P35869 whole entry, looked up): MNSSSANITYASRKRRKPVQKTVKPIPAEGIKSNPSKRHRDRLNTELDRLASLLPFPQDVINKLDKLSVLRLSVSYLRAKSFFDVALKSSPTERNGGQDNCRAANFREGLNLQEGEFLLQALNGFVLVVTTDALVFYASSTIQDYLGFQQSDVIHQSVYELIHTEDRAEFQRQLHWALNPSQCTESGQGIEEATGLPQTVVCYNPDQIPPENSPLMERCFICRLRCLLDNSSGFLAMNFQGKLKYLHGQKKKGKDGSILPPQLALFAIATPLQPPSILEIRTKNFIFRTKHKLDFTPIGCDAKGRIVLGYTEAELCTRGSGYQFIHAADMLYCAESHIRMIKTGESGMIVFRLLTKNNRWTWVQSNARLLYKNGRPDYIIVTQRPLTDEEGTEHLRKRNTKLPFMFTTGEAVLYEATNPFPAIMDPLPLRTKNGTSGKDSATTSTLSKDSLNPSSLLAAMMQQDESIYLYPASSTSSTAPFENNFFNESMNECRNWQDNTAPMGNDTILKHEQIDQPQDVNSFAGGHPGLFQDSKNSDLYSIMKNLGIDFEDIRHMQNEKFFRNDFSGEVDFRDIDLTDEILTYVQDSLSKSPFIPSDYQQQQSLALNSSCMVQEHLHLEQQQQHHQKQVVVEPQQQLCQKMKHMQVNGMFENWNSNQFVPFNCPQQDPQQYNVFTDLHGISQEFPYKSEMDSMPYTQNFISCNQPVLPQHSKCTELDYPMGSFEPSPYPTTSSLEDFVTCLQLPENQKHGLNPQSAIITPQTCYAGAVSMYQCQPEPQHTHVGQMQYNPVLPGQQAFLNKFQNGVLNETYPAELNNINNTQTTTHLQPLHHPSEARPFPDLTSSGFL
GAA30 FXN cntr – GAA30 FXN promoter activation counter-screen; shares compounds with GAA850 FXN act; HEK293 lucGAA30 FXN promoter luciferase, 24 h; DMSO = 0%, 5 µM ipriflavone = 100%; activation, % at 6 µM; 66% of 1,900 active; AID 588350;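 active means mean activation above the mean of solvent-only control wells plus 3 SD, cut at about 22% in these data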;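 further: counterscreen of GAA850 promoter hits where activity marks nonselective or luminescence artifacts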
GAA850 confirm – GAA850 FXN promoter activation confirmation; shares compounds with GAA850 FXN act; HEK293 lucGAA850 FXN promoter luciferase reporter, 24 h; 100% = activation by SAHA; activation, % at 6 µM; 86% of 1,900 active; AID 588351;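 active means mean activation above a set limit taken from the primary screen, cut at about 8% in these data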
Large screens that a line does not name were inactive (follow-up assays come after a bar, where shown).

C=C1CCN([C@@H](Cc2ccccc2)C(=O)Nc2ccc(OC)cc2)S(=O)(=O)c2ccccc21	GAA850 FXN act 11.9 | GAA30 FXN cntr 28.9 | GAA850 confirm 13.1
Cc1ccc(OCCOc2cccc(Br)c2)c([N+](=O)[O-])n1	HSF-1 act 88, GAA850 FXN act 7.6 | GAA30 FXN cntr 81 | GAA850 confirm 40
COc1cc2c(cc1OC)-c1cc(Nc3ccccc3Br)nc(=O)n1CC2	GAA850 FXN act 9.2 | GAA30 FXN cntr inactive | GAA850 confirm 16
c1csc(CSc2nc3ccccc3s2)c1	HSF-1 act 55.6, GAA850 FXN act 7.7 | GAA30 FXN cntr 121.6 | GAA850 confirm 38.9
Cc1ccn2cc(-c3ccc(O)c(O)c3)nc2c1	GAA850 FXN act 11 | GAA30 FXN cntr 127 | GAA850 confirm 48
COc1cc(Nc2cc(C)nc3ncnn23)cc(OC)c1	none
CN(C)CCn1c2c(c(SCC(=O)Nc3ccc4c(c3)OCCO4)nc1=O)CCCC2	none
O=C(c1ccc(Cl)cc1)C1CCN(C(=O)c2ccc(F)cc2)CC1	none
CC(=O)Nc1ccc(NC(=O)c2nc(-c3ccccc3)oc2C)cc1	none
COc1ccc(CN(C(=O)c2cc3ccccc3oc2=O)C2CCS(=O)(=O)C2)cc1 (stereo unspecified)	none
COc1ccccc1C(=O)NC(=O)COC(=O)CNC(=O)c1ccccc1	none
COc1ccc(-c2nc(-c3ccc(O)cc3O)cs2)cc1OC	HSF-1 act 67.8, GAA850 FXN act 8.7 (no result: AHR act) | GAA30 FXN cntr 75.0 | GAA850 confirm 36.4
C=CCSc1nc(N)c(C(=O)Nc2ccccc2)cc1C#N	none
Cc1ccc(S(=O)(=O)N2CCN(C(=O)CN3C(=O)CNC3=O)CC2)cc1	none (no result: HSF1 inh, HSF-1 act)
COc1ccc([C@@H]2[C@@H]3C(=O)N(C(C)(C)C)C(=O)[C@@H]3[C@]3(CC(C)C)C(=O)N(c4cccc(Br)c4)C(=O)N23)cc1	GAA850 FXN act 17 | GAA30 FXN cntr 27 | GAA850 confirm 14
COc1ccc(S(=O)(=O)Nc2ccc(C(N)=O)cc2)cc1C(=O)N1CCCCCC1	none
CCOc1ccc(-c2cn3ccccc3n2)cc1[N+](=O)[O-]	HSF-1 act 55.4, GAA850 FXN act 9.2 | GAA30 FXN cntr 120.7 | GAA850 confirm 39.6
CCN(CC(=O)Nc1c(F)cccc1F)C(=O)c1ccc(COc2ccccc2)o1	none
CC(C)(C)n1nc(-c2ccc(F)cc2)c2c(N)ncnc21	GAA850 FXN act 11.6 | GAA30 FXN cntr 53.7 | GAA850 confirm 11.7
COc1ccc(NC(=O)[C@@H]2CCCN2S(=O)(=O)c2cccc3cccnc23)cc1	none (no result: HSF1 inh, HSF-1 act)
COc1cc2c(cc1OC)-c1cc(OCc3cccnc3)nc(=O)n1CC2	GAA850 FXN act 8.8 (no result: HSF1 inh, HSF-1 act, AHR act) | GAA30 FXN cntr inactive | GAA850 confirm 13
CS(=O)(=O)c1nc(-c2ccccc2)cc(C(F)(F)F)n1	HSF1 inh -97.7, GAA850 FXN act 25.3 | GAA30 FXN cntr inactive | GAA850 confirm inactive
Cc1ccc(C)c(NC(=O)C2CCN(C(=O)c3cccs3)CC2)c1	none
Cc1c(NC(=O)c2ccc([N+](=O)[O-])o2)cccc1-c1nc2ncccc2o1	HSF-1 act inconclusive
CC(=O)Nc1ccc(NC(=O)C(C)Oc2ccc(C)nc2[N+](=O)[O-])cc1 (stereo unspecified)	none (no result: HSF1 inh, HSF-1 act)
O=C(C[n+]1cn(C(F)F)c2ccccc21)c1ccc(OC(F)F)cc1	none
Cc1ccc(S(=O)(=O)NCCOc2cc(C)ccc2C)cc1	none
O=C(N/N=C/c1cccc([N+](=O)[O-])c1)c1ccc2c(c1)OCCO2	GAA850 FXN act 8.9 | GAA30 FXN cntr 119 | GAA850 confirm 37
O=S(=O)(NC1=NCCCCC1)c1ccc2ccccc2c1	none
O=C(Nc1ccc(NC(=O)c2cc3ccccc3o2)cc1)c1ccco1	none
CCOC(=O)C1=C(O)/C(=C/c2cc(OC)c(OC)c(OC)c2)SC1=Nc1ccc(OC)cc1	GAA850 FXN act 9.6 | GAA30 FXN cntr inactive | GAA850 confirm 10.9
CC[C@@]12C(=O)N(c3cccc(C)c3)C(=O)N1[C@H](c1ccc(Br)cc1)[C@@H]1C(=O)N(C(C)(C)C)C(=O)[C@@H]12	GAA850 FXN act 16 | GAA30 FXN cntr 23 | GAA850 confirm 11
CC(C)C[C@@]12C(=O)N(c3cccc(Cl)c3)C(=O)N1[C@H](c1ccc(Br)cc1)[C@@H]1C(=O)N(C(C)(C)C)C(=O)[C@@H]12	GAA850 FXN act 15 (no result: HSF1 inh, HSF-1 act) | GAA30 FXN cntr 33 | GAA850 confirm 18
CCN(CC(=O)Nc1ccc(NC(C)=O)cc1)C(=O)c1c(C)nn(Cc2ccc(C)cc2)c1Cl	none (no result: HSF1 inh, HSF-1 act, AHR act)
CCCc1sc(C(=O)Nc2nnc(C3CC3)s2)cc1CC	none (no result: HSF1 inh, HSF-1 act, AHR act)
Nc1nc(N)nc(-c2ccc(Oc3ccccc3)cc2)n1	GAA850 FXN act 10.9 | GAA30 FXN cntr 26.8 | GAA850 confirm 13.8
Cn1cc2cc([N+](=O)[O-])ccc2n1	none
O=C(NC(=S)Nc1ccc(N2CCCC2)cc1)c1ccccc1[N+](=O)[O-]	GAA850 FXN act 8.8 | GAA30 FXN cntr 53 | GAA850 confirm 13
C=CCn1c(-c2csc(-c3ccc(OC)c(OC)c3)n2)n[nH]c1=S	GAA850 FXN act 7.6 | GAA30 FXN cntr inactive | GAA850 confirm 11.1
CN(Cc1ccccc1)C(=O)c1cnc(Cc2c[nH]c3ccccc23)c(I)c1	none (no result: DAX1 inh, HSF1 inh, HSF-1 act, AHR act)
COC(=O)Oc1ccc(/C=C/C(=O)OC(C)C)cc1OC(=O)OC	GAA850 FXN act 11.5 | GAA30 FXN cntr 51.5 | GAA850 confirm 32.0
COc1ccc(Nc2cc3n(c(=O)n2)CCc2cc(OC)c(OC)cc2-3)cc1	none
O=[N+]([O-])c1ccc(-c2cn3ccccc3n2)cc1	GAA850 FXN act 9.2 (no result: DAX1 inh) | GAA30 FXN cntr 107.6 | GAA850 confirm 50.3
Oc1ccc(-c2csc(-c3c[nH]c4ccccc34)n2)c(O)c1	GAA850 FXN act 8.1, AHR act 61.1 | GAA30 FXN cntr 88.2 | GAA850 confirm 40.9
COc1ccc(CC2(c3ccccc3)NC(=O)NC2=O)cc1 (stereo unspecified)	none (no result: HSF1 inh, HSF-1 act, AHR act)
O=C(Cc1sc(-c2ccccc2)nc1-c1ccccc1)Nc1ccccc1	none
Clc1ccc(C2=Nn3c(nnc3-c3cc(-c4ccccc4)n[nH]3)SC2)cc1	none
COc1ccc(NC(=S)Nc2ccccn2)cc1	GAA850 FXN act 8.3 | GAA30 FXN cntr 109 | GAA850 confirm 32
O=C(O)c1ccc(N=Nc2c(O)ccc3ncccc23)cc1	GAA850 FXN act 8.5 | GAA30 FXN cntr 108 | GAA850 confirm 39
COc1ncnc2sc(-c3ccccc3)cc12	GAA850 FXN act 9.0 | GAA30 FXN cntr 106.0 | GAA850 confirm 36.9
COc1ccc(C(=O)CSc2ccccc2C(=O)O)cc1	none
Cc1nc(SCc2nc3ccccc3[nH]2)c2oc3ccccc3c2n1	none
